Experimental data from PubChem BioAssay AID1159580 (chemical genetic matrix, 2015).
The campaign covered roughly 5,500 compounds. About 2,000 (36%) were called active. Another 18% or so got no clear call; they are omitted. No stated cut-off is given here; in the data, active means normalized growth mostly below about 0.91 (no sharp cut-off); inconclusive means no clear call, values can overlap the other calls; inactive means mostly above about 0.92. The list shows a part of the results.

Test: chemical genetic growth profiling, strain panel (AID 1159580);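 further: tested at 20 µM; growth read once vehicle control cultures reached saturation at 30 °C; 1 = growth at the plate median or of vehicle wells; lower values mean less growth of the strain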
Settings: growth OD

Measured: normalized growth

O=C(O)CCOc1ccc(Cl)cc1
active: S. cerevisiae deletion strains, locus YBR229C, strain ROT2, hits give low values 0.795 | S. cerevisiae deletion strains, locus YCL061C, strain MRC1, hits give low values 0.825 | S. cerevisiae deletion strains, locus YGR078C, strain PAC10, hits give low values 0.753 | S. cerevisiae deletion strains, locus YHR087W, strain rtc3, hits give low values 0.729 | S. cerevisiae deletion strains, locus YJL187C, strain SWE1, hits give low values 0.837 | S. cerevisiae deletion strains, locus YJR043C, strain POL32, hits give low values 0.913 | S. cerevisiae deletion strains, locus YJR075W, strain HOC1, hits give low values 0.64 | S. cerevisiae deletion strains, locus YLR058C, strain SHM2 (second series), hits give low values 0.904 | S. cerevisiae deletion strains, locus YMR219W, strain ESC1, hits give low values 0.838 | S. cerevisiae deletion strains, locus YMR263W, strain SAP30, hits give low values 0.859 | S. cerevisiae deletion strains, locus YNL153C, strain GIM3, hits give low values 0.793 | S. cerevisiae deletion strains, locus YNL322C, strain KRE1, hits give low values 0.9 | S. cerevisiae deletion strains, locus YPL055C, strain LGE1, hits give low values 0.763
inactive: S. cerevisiae deletion strains, locus YAL013W, strain DEP1, hits give low values 0.956 | S. cerevisiae deletion strains, locus YDL101C, strain DUN1, hits give low values 0.901 | S. cerevisiae deletion strains, locus YDL134C, strain PPH21, hits give low values 1 | S. cerevisiae deletion strains, locus YEL061C, strain CIN8, hits give low values 0.999 | S. cerevisiae deletion strains, locus YHR030C, strain SLT2, hits give low values 1.01 | S. cerevisiae deletion strains, locus YKL190W, strain CNB1, hits give low values 1 | S. cerevisiae deletion strains, locus YLR039C, strain RIC1, hits give low values 0.979 | S. cerevisiae deletion strains, locus YLR085C, strain ARP6, hits give low values 1 | S. cerevisiae deletion strains, locus YLR262C, strain YPT6, hits give low values 0.993 | S. cerevisiae deletion strains, locus YML094W, strain GIM5, hits give low values 1.01 | S. cerevisiae deletion strains, locus YMR307W, strain GAS1, hits give low values 0.895 | S. cerevisiae deletion strains, locus YNL298W, strain CLA4 (second series), hits give low values 1.03 | S. cerevisiae deletion strains, locus YNR030W, strain Alg12, hits give low values 1 | S. cerevisiae deletion strains, locus YPL241C, strain CIN2, hits give low values 0.954 | S. cerevisiae deletion strains, locus YPR135W, strain CTF4, hits give low values 1.11 | S. cerevisiae strains, strain wild type, hits give low values 1.01
